Each structure is given as a SMILES string. Among all 320,000 compounds or so, about 3,100 (0.97%) were called active.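 How the source made its calls: active means mean replicate inhibition of at least 70% and a set share of replicates each scoring 70 or more; inconclusive means meets just one of the two criteria; inactive means fails both criteria.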 The sample as a whole holds a higher share of actives than the screen did.

We go through 25 molecules from PubChem BioAssay AID488896 (Broad Institute, 2010).

In this experiment the target is Scavenger receptor class B member 1 (Mus musculus) (UniProt Q61009). The experiment is described as follows: inhibitors of SR-BI mediated HDL lipid uptake, primary screen, ldlA[mSR-BI] cells, fluorescence, single point (AID 488896).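 Further: 0% = median of neutral control wells and 100% = median of positive control wells.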 The settings on record: ldlA[mSR-BI] CHO cells, DiI-HDL uptake fluorescence, 3 h; at 12.5 µM; stronger effect = higher value.
Chain of Scavenger receptor class B member 1 (Mus musculus) (Q61009 whole entry, looked up): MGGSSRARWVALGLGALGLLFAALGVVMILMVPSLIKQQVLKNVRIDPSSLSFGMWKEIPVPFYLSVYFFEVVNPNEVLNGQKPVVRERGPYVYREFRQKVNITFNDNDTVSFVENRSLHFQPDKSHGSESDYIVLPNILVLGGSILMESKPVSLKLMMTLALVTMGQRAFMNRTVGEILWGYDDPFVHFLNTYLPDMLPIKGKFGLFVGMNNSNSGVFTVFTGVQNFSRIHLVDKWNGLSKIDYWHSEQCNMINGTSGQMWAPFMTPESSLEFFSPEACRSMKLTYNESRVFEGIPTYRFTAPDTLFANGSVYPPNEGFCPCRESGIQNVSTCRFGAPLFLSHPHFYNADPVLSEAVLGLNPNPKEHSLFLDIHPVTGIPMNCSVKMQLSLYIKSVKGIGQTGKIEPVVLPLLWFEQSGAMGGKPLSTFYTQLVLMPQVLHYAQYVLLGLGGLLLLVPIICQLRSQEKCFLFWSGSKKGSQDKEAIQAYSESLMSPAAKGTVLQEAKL
As for `O=C(NNC(=O)c1ccccc1O)c1ccccc1O`, the inhibition is 124% (active).

Turning to `CN1CCC(N(C)C(=O)c2ccc(Cl)c(S(=O)(=O)Nc3ccc(Cl)cc3)c2)CC1`, the inhibition was -12% (inactive).

`CCN1/C(=C\c2ccc3ccccc3[n+]2CC)Sc2cc(C)ccc21`: the inhibition was 55.6% (inactive).

For `O=C(Nc1ccn(CCCNCc2ccc3[nH]ccc3c2)c(=O)n1)OCc1ccccc1`, the inhibition was 14.3% (inactive).

As for `COc1ccc(-c2nnn(CC(=O)N(CCO)C(C(=O)NC3CCCC3)c3ccc(F)cc3)n2)cc1` (stereo not given), the inhibition is 10.5% (inactive).

Consider `Cc1cccc(C(=O)Nc2ccccc2N2CCN(c3ccc(F)cc3)CC2)c1`, for which the inhibition is 74.9% (active).

For `CCN1C(=O)/C(=C\N2CCN(c3cccc(Cl)c3)CC2)SC1=S`, the inhibition was 8.1% (inactive).

For the molecule `CS(=O)(=O)c1ccc2nc(NC(=O)C3C4C=CC(C4)C3C(=O)O)sc2c1` (stereo not given), the inhibition is 5.33% (inactive).

As to `COc1ccc(Br)cc1C(=O)NC(=S)Nc1cc(-c2nc3ccccc3[nH]2)ccc1C`, the inhibition was 60.8% (inactive).

Take `CCC(=O)Nc1ccc(C(=O)N2CCN(C(=O)c3ccco3)CC2)cc1`: the inhibition was -9.2% (inactive).

Consider `c1ccc(-c2nnc(N3CCOCC3)c3ccccc23)cc1`, for which the inhibition is 27.8% (inactive).

With `CCC(C)C(=O)Nc1ccccc1N1CCN(c2ccc(F)cc2)CC1` (stereo not given), the inhibition was 36.3% (inactive).

On to `CC(C)(C)OC(=O)NNc1c2ccccc2nc2ccccc12`, for which the inhibition was 23.2% (inactive).

For the molecule `COc1ccc(CCNc2nc(-c3cccc(NC(C)=O)c3)cs2)cc1OC`, the inhibition was 75.5% (active).

Consider `O=C(Oc1ccccc1Cl)c1ccc(N2CCOCC2)c([N+](=O)[O-])c1`, for which the inhibition was 1.4% (inactive).

As to `CCOc1ccccc1NC(=O)Nc1cc(OC)ccc1OC`, the inhibition is 76.1% (active).

With `O=C(OCCOc1ccccc1Cl)c1cc(S(=O)(=O)N2CCCCC2)ccc1N1CCOCC1`, the inhibition was -9.43% (inactive).

Turning to `Cc1ccccc1N/N=C/c1ccc(N2CCOCC2)cc1`, the inhibition was 15.9% (inactive).

As for `CCOc1cc(NC(=O)c2ccco2)c(OCC)cc1NC(=O)COc1ccccc1`, the inhibition was 80.9% (active).

In the case of `Cc1ccccc1OCC(=O)Nc1ccc2c(c1)ncn2C`, the inhibition was 9.34% (inactive).

Take `COC(=O)c1c(NC(C)=O)sc(C(=O)Nc2ccccc2OC)c1C`: the inhibition is 71.5% (active).

For `CC1(C)Cc2cccc(OCC(=O)NCc3ccccc3)c2O1`, the inhibition is 3.02% (inactive).

`O=C(CNC(=O)c1cccnc1)N/N=C/c1cccnc1`: the inhibition is -11% (inactive).

Consider `CCN1CCC(O)(/C=C/c2ccc(C)cc2)C(C(=O)/C=C/c2ccc(C)cc2)C1` (stereo not given), for which the inhibition is 24.5% (inactive).

Regarding `O=C(N/N=C/c1ccc(OC(=O)c2ccccc2Cl)cc1)c1ccc(O)cc1`, the inhibition was 44.4% (inactive).
